NPC1 prom act – qHTS Assay for NPC1 Promoter Activators. Potency, µM (highest dose often 9.22 µM), inactives show at the top dose activation, usual class: activators. 320,000 tested, 2.4% active. AID 485313, 2010. Huh7 NPC1 promoter luciferase reporter, 24 h; also: % of control where 0% means no effect; nearly all actives have a fitted effect of over 60% in size
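NPC1 promoter–luciferase Huh7 cells; 24 h compound; luminescence.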
FLuc modulator – qHTS profiling assay for firefly luciferase inhibitor/activator using purifed enzyme and Km concentrations of substrates (counterscreen for miR-21 project); purified FLuc, Km substrates, luminescence inhibition; Potency, µM (titrated, usually from 57.5 µM), for the others: top-dose activity change, negative = inhibition, actives largely listed as inhibitors; 360,000 tested, 6.9% active; AID 588342, 2011;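 also: plate controls were vehicle for no effect and reference inhibitor for full effect; nearly all actives have a fitted effect of over 55% in size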
Target sequence (P08659 whole entry, looked up): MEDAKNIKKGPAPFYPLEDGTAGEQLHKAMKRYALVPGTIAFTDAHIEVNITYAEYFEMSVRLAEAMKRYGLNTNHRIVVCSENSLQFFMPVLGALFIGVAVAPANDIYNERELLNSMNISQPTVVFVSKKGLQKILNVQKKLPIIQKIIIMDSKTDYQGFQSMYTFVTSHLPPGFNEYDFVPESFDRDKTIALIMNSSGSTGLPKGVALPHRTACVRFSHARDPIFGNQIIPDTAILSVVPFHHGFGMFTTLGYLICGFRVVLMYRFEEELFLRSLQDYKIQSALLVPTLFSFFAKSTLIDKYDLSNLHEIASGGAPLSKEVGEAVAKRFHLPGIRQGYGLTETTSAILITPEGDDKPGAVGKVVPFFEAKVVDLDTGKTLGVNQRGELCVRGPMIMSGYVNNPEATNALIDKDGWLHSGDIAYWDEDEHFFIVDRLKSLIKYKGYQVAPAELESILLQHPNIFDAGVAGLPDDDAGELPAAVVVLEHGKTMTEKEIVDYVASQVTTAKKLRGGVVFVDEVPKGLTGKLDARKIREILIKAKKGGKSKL
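Biochemical qHTS of compounds, final roughly 60 µM downward over six points, against 10 nM purified firefly luciferase using Km concentrations of substrates (10 uM D-luciferin, 10 uM ATP) in Tris acetate pH 7.5 buffer; luminescence output.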
SMN2 splice up – qHTS Assay for Enhancers of SMN2 Splice Variant Expression | HEK293 SMN2-luciferase splicing reporter, luminescence, 30-36 h | Potency, µM (titrated, usually from 46.1 µM), inactives show top-dose activity change, positive = activation, usual class: activators | 210,000 tested, 2.8% active; also: % of control where 0% means no effect; nearly all actives have a fitted effect of over 55% in size
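HEK293 cells carry an SMN2 minigene-luciferase reporter in which exon 7 inclusion puts luciferase in frame. Cells were seeded at 2000 cells/well, attached for 10-12 hours, then exposed to compounds for 30-36 hours at 37C before ONE-Glo luminescence.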
ELG1 genotox – qHTS screen for small molecules that induce genotoxicity in human embryonic kidney (HEK293T) cells expressing luciferase-tagged ELG1; Potency, µM (highest dose often 46 µM), for inactives: at the highest dose activity change, positive = activation, hits mostly activators; HEK293T ELG1-luciferase reporter, luminescence, 16 h; 330,000 tested, 1.3% active; AID 504466, 2011; also: % of control where 0% means no effect; nearly all actives have a fitted effect of over 60% in size
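16 hr compound incubation (37 °C, 5% CO2) of HEK293T cells carrying luciferase-tagged ELG1; luciferase then measured by ONE-Glo luminescence after 30 min at RT.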
Rab9 promoter act – qHTS Assay for Rab9 Promoter Activators. Huh7 Rab9 promoter-luciferase reporter, luminescence, 24 h. 320,000 tested, 2.8% active. AID 485297, 2010. Potency, µM (titrated, usually from 9.22 µM), inactives show at the highest dose activation, negative = inhibition, usual class: activators; also: % of control where 0% means no effect; nearly all actives have a fitted effect of over 60% in size
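Measured in stably transfected Huh7 cells bearing a Rab9 promoter–luciferase construct: 24 h compound treatment at 37 °C, followed by luminescence detection.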
The depositor's hits bear a star; ? = inconclusive; . = not tested or not shown; [ ] = remark or other dose. An excerpt weighted towards active compounds, which were near 7.5% of everything screened. Calls follow the shape of the dose curve; as a rule, active = well fitted curve in the direction sought with a large enough effect; inconclusive = small, poorly fitted or top-dose-only effect, or another doubt; inactive = no such curve, though single readings can be large; an effect the other way counts as inactive or inconclusive. Potency is read from the fitted curve at half-maximal effect.

SMILES	NPC1 prom act	FLuc modulator	SMN2 splice up	ELG1 genotox	Rab9 promoter act
CC(C)(C)OC(=O)COc1ccc(/C=N/NC(=O)CN2CCCCC2)cc1	1.58µM*	2.2%	.	?	1.12µM*
COc1cccc(/C=N/Nc2ncnc(N)c2[N+](=O)[O-])c1OC	1.78µM*	4.78µM*	3.16µM*	?	0.562µM*
C=CCn1cccc(/C=C/C(=O)c2ccc(C(C)(C)C)cc2)c1=S	-1.4%	13.5µM*	-104.1%	-18.9%	-8.2%
CCCNC(=O)Nc1cc(S(=O)(=O)CC)ccc1O	-2.9%	4.8%	.	-4.1%	-2.5%
Cc1ccc(Nc2nc(Cl)nc(NC(C)(C)C)n2)cc1	?	12µM*	.	?	21.0%
CN(C)S(=O)(=O)c1ccc(-c2csc(N/N=C/c3ccco3)n2)cc1	-30.7%	-57.1%	.	-16.7%	-34.1%
CCN1/C(=C/C(=O)c2ccco2)Sc2ccccc21	4.0%	23.9µM*	13.8%	0.4%	?
O=C(CCN1CCOCC1)NNC(=S)NC(=O)c1ccc(Br)cc1	-26.1%	-17.3%	-35.4%	0.2%	-1.8%
CSc1nc(C)c(CCOC(=O)c2cccc(C)c2)c(=O)[nH]1	-1.8%	-9.2%	-10.1%	-1.4%	7.9%
COC(=O)c1ccc(/C=N/Nc2nc3ccccc3[nH]2)cc1	3.16µM*	8.49µM*	?	20.6µM*	3.16µM*
COc1nc(C)ccc1-c1noc(-c2cccnc2)n1	?	23.9µM*	.	?	?
CCOC(=O)CC1C(=O)NCCN1Cc1cccs1 (configuration not stated)	0.9%	0.0%	-5.2%	1.3%	-3.5%
Cc1cc(C)cc(C(=O)NC(=S)Nc2cccnc2)c1	2.3%	?	.	5.0%	-5.3%
O=C(NCC1CCCCC1)c1cc2ccccc2cc1O	?	12µM*	.	-0.3%	27.0%
CC(=O)N1N=C(c2cccc(Cl)c2)OC1c1cccc([N+](=O)[O-])c1 (configuration not stated)	-2.3%	5.7%	1.5%[1.84 µM]	6.7%	16.0%
COC(=O)Cc1ccc(NC(=O)c2ccc(C)c(C)c2)cc1	?	3.01µM*	?	5.17µM*	2.51µM*
CC(=O)Nc1c(F)c(F)c(F)c(F)c1F	-2.5%	0.3%	.	0.0%	-2.5%
O=c1c2ccccc2cnn1-c1ccc2ccccc2c1	1.41µM*	1.2µM*	5.01µM*	?	1.78µM*
CC(/C=C/c1ccc(N(C)C)cc1)=N/N=C1/NC(=O)CC(C(=O)Nc2ccc(Cl)cc2)S1 (configuration not stated)	8.4%	7.57µM*	?	5.1%	-1.6%
CCN(CC)S(=O)(=O)c1cccc(C(=O)OC2CCOC2=O)c1 (configuration not stated)	-2.7%	0.9%	.	1.0%	-9.3%
Cc1ccc(CNC(=O)c2cc3c(s2)-c2ccccc2SC3)cc1	.	-5.5%	-52.5%	.	.
O=[N+]([O-])c1ccccc1OCCCOc1cccc2cccnc12	?	6.75µM*	.	?	?
Cc1ccc(-c2nc3ccc(Cl)cc3c(=O)n2O)cc1	1.3%	-15.2%	.	-4.6%	-1.6%
Cn1nnnc1SCCCNCc1ccc(-c2ccc(Br)cc2)o1	.	-13.1%	.	.	.
O=C(NCC1CCCO1)c1cccc2ccccc12 (configuration not stated)	1.1%	1.3%	.	-4.3%	-3.6%
O=C(NCCCN1CCCC1=O)c1cn(-c2ccccc2)nc1-c1ccccc1	-2.4%	10.7µM*	.	1.5%	-3.6%
Cc1c(C(=O)Nc2ccc(F)cc2F)oc2ccc3c(c12)C(=O)CC(C)(C)O3	.	1.07µM*	.	.	.
CCc1ccc(N(CC(=O)NC2CCCC2)S(=O)(=O)c2c(C)noc2C)cc1	0.5%	0.1%	-6.1%	-4.6%	-2.8%

Bioassay records deposited in PubChem BioAssay by National Center for Advancing Translational Sciences (NCATS).
